PubChem BioAssay AID431 (Sanford-Burnham Center for Chemical Genomics, 2006)
Out of some 63,000 compounds screened, about 1,100 (1.7%) were called active. The entries come from a sample that favours actives as a whole. Results with a measured potency or affinity are listed apart. Values without a mark were called inactive.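 How the source made its calls: active means compounds whose percent cytotoxicity in the single-dose primary screen, scaled between solvent and toxic-drug controls, exceeds 50; inactive means the rest.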

Experiment: cytotoxicity in KRAS-transformed pancreatic duct cells, primary screen, cell-based, fluorescence, HTS (AID 431);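 further: 0% = DMSO solvent wells and 100% = doxorubicin-treated wells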
Conditions: HPDE-C7K KRASV12 cells, Alamar Blue viability, 48 h; at 10 µM; stronger effect = higher value

SMILES | cytotoxicity
N#Cc1c(N)nc2c(c1N)CC(=O)N2c1ccccc1-c1ccccc1 | 5.8%
CCc1ccc2c(COn3nnc4ccc(S(=O)(=O)N(C)C)cc43)cc(=O)oc2c1 | 62% (active)
FC(F)(F)c1cc(-c2ccco2)nc(-n2cnc3ccccc32)n1 | 41.5%
Cc1ccc2oc(-c3ccc(NC(=O)c4ccc5c(c4)OCO5)cc3)nc2c1 | 85.1% (active)
Cc1cc(C)nc(N2CCC(C(=O)NC3CCCCCC3)CC2)n1 | -1.8%
COc1cccc2[nH]c3c(N4CCN(Cc5ccc6c(c5)OCO6)CC4)ncnc3c12 | 44.8%
Cc1cc(C(=O)CSc2nnc(Nc3ccccc3)s2)c(C)n1CC1CCCO1 (centres undefined) | 1.1%
Cc1ccc2[nH]c3c(N4CCCCCC4)ncnc3c2c1 | 30.4%
O=C1NCCN1C(=O)C12CC3CC(CC(C3)C1)C2 | -2.7%
COCCOC(=O)c1[nH]c2c(c1C)C(=O)C(C(=O)OC)C(C)C2 (centres undefined) | 0%
Cc1nc2ccc(N)cc2s1 | -7.6%
Clc1ccc(-c2nnc(-c3ccccc3Cl)o2)cc1 | 13.7%
CCc1ccc(OCC(=O)NCc2ccco2)c(Br)c1 | -5.8%
COc1ccc(Oc2c(-c3ccc(O)cc3O)n[nH]c2C)cc1 | 27.1%
OCCOCCN1CCN(C(c2ccccc2)c2ccc(Cl)cc2)CC1 (centres undefined) | 26.4%
Cc1cc(C)nc(SC2=CS(=O)(=O)c3ccccc32)n1 | 2.9%
CCOC(=O)c1ccc(NC(=O)CSc2nnc(-c3cccs3)n2CC)cc1 | 0.1%
O=C(CN(Cc1ccco1)C(=O)CNS(=O)(=O)c1ccc(Cl)cc1)NCc1ccc(F)cc1 | 77.7% (active)
COc1cccc(OCc2nc3ncc(Br)cc3[nH]2)c1 | 64.8% (active)
CN(C)C=Nc1ncc2c([nH]c3ccccc32)c1C#N | 19.8%
COc1ccc(-c2cnc(SCC(=O)Nc3ccc4c(c3)OCO4)n2Cc2ccco2)cc1 | 18.8%
Cc1cccc(Nc2nc(NCc3ccco3)nc(N3CCOCC3)n2)c1 | 63.9% (active)
Cc1ccc(N2C(=O)CSC23C(=O)Nc2ccccc23)cc1 (centres undefined) | -5.4%

SMILES | cytotoxicity
COc1ccc(C(=O)OCCN2CCOCC2)cc1OC | -1.7%
N#Cc1c(N2CCCC2)nc(N)c2c(N)nc(N3CCCC3)cc12 | -2.8%
Cn1c(N2CCC(C(N)=O)CC2)nc2c1c(=O)n(Cc1ccc(Cl)cc1)c(=O)n2C | 16.9%
CCN(CC)S(=O)(=O)c1ccc(-c2nnc(SCC(=O)Nc3nc(C)cs3)o2)cc1 | 20.5%
O=C(C1CCCN(S(=O)(=O)c2ccc(Br)s2)C1)N1CCCCCC1 (centres undefined) | -15.2%
Cc1cc(C)c2nc(NC3=NCN(CCN4CCOCC4)CN3)nc(C)c2c1 | -2%
CCNC(=O)C1CC(=O)N(Cc2ccc3c(c2)OCO3)C(=Nc2ccc(OCC)cc2)S1 (centres undefined) | 10%
c1ccc2c3c([nH]c2c1)-c1[nH]ncc1CC3 | 50.2% (active)
COc1ccc2c(C)nc(Nc3nc(C)cc(C)n3)nc2c1 | -1%
Cc1c(C)c2cc(Cl)c(OCc3nn[nH]n3)cc2oc1=O | -12%
O=C(CCS(=O)(=O)c1cccc2nsnc12)NCc1ccccc1 | -10.5%
CCOc1ccc(NS(=O)(=O)c2cc(Cl)ccc2OC)cc1 | -5.4%
CCCn1c(SCC(=O)Nc2sc(C)c(C)c2C(=O)OCC)nc2c1c(=O)n(C)c(=O)n2C | 0.3%
COc1cc(C(=O)Nc2cccc(-c3nc4cc(C)ccc4o3)c2C)cc(OC)c1OC | 14.3%
COc1ccc(-n2nc(C(=O)NCC(=O)NCC3CCCO3)c3ccccc3c2=O)c(OC)c1 (centres undefined) | 0.7%
CCCCC(=O)O[C@]1(C(=O)CO)CC[C@H]2[C@@H]3CCC4=CC(=O)CC[C@]4(C)[C@H]3[C@@H](O)C[C@@]21C | -3.2%
Cn1c(=O)c2c(nc(Oc3ccc4c(c3)OCO4)n2Cc2ccc(Cl)cc2)n(C)c1=O | 12.9%
COc1ccccc1N1CCN(CCC(=O)Nc2ccc3c(c2)OCO3)CC1 | 7.5%
CC(C)C(CC(=O)N1CCCCC1)C1CCOC(C)(C)C1 (centres undefined) | -5.8%
c1ccc(-c2ccc(-c3nc(-c4ccccn4)no3)cc2)cc1 | -2.8%
O=C(O)C1C2C=CC3(CN(Cc4ccco4)C(=O)C13)O2 (centres undefined) | 1.9%
Cn1c(NCc2ccccc2)nc2c1c(=O)n(Cc1ccc(Br)cc1)c(=O)n2C | 21.3%
CCN1CCN(C2CCN(C(C)=O)CC2)CC1 | 5.4%

SMILES | cytotoxicity
O=C(NCc1ccccc1Cl)C1CCN(S(=O)(=O)N2CCCCC2)CC1 | -3.6%
O=C1c2cccnc2C(O)N1Cc1ccc(F)cc1 (centres undefined) | 1.3%
CCC(=O)N/C=C/n1cnc2cc(C(F)(F)F)ccc21 | 15.3%
Cc1cccc(CN2CCN(C(c3ccccc3)c3ccc(Cl)cc3)CC2)c1 (centres undefined) | 85.4% (active)
COc1ccc(N2CC(O)=C(c3nc4ccccc4s3)C2=N)cc1 | 9.4%
COc1ccc(C2=CC(c3c(C)nn(-c4ccccc4)c3Cl)n3nnnc3N2)cc1OC (centres undefined) | 84.4% (active)
Cc1cc2c(c(=O)n1CCN(C)C)C(c1ccc(Cl)cc1)C(C#N)=C(N)O2 (centres undefined) | -10.1%
Cc1ccc(C)c(Cn2c(C(C)O)nc3ccccc32)c1 (centres undefined) | -16.7%
COCCSc1ccccc1C(=O)Nc1nnc(C)s1 | -9%
Cc1ccc(OCC(=O)NCCO)cc1C | 9.8%
OC(CN1CCN(c2ccccn2)CC1)Cn1c2ccccc2c2ccccc21 (centres undefined) | 53.3% (active)
CCOC(=O)C1CCN(c2nc3ccccc3nc2C(C#N)C(=O)OC(C)C)CC1 (centres undefined) | 62.8% (active)
CCOc1ccc(NC(=O)CN2CCN(CC(=O)Nc3ccc4c(c3)OCCO4)CC2)cc1 | -5.7%
Cc1ccc(C(CC(=O)N2CCCC2)c2ccccc2)c(O)c1C (centres undefined) | -9.2%
COc1ccc(C(=O)N2CCOCC2)cc1Br | -1%
Cc1csc2ncc(C(=O)NCc3ccccn3)c(=O)n12 | -11.8%
Cc1ccc2nc3sc(C(=O)N4CCOCC4)c(N)c3cc2c1 | 5.9%
CCCCOC(=O)c1ccc(NC(=O)c2ccoc2C)cc1 | 5%
N#Cc1c(NC(=O)CN2CCOCC2)oc(-c2ccccc2)c1-c1ccccc1 | 10.6%
CSC1=C(C#N)C(c2ccc(Cl)cc2)C2=C(CC(C)(C)CC2=O)N1 (centres undefined) | 2.7%
COC(=O)c1ccc(C)c(NS(=O)(=O)c2ccc(OC)cc2)c1 | 65.2% (active)
CCOc1ccccc1Oc1cn[nH]c1-c1ccc(OC)cc1O | 61.8% (active)
CSc1nc2ccc(S(=O)(=O)NC3CCCCC3)cc2s1 | 6.2%
